HCV inh – inhibitors of hepatitis C virus infection; Huh7.5.1 HCVcc-Cre infection, luciferase reporter, 44 h; Potency, µM (doses to about 41.8 µM), for the others: at the highest dose activity change, negative = inhibition, actives largely listed as inhibitors; hit rate 3.4% among 340,000; also: potency is read from the fitted curve at half-maximal effect; % is scaled to controls: 0 for no effect and ±100 for the full control effect
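Reporter virus HCVcc-Cre (~0.5 moi) infects cells exposed to compound; seeding density 1,000 cells/well with 4 h settling beforehand. Luminescence, 15 sec read, taken 44 h post-infection following a 15 min RT substrate incubation.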
HCMV inh – human cytomegalovirus inhibition; HFF cells, HCMV-luciferase reporter, 72 h; hits give low values; activity change, negative = inhibition, % at 57.5 µM; hit rate 4.5% among 410,000; AID 1259415; in the data active = activity change below about -60%; inconclusive = no clear call, values can overlap the other calls; inactive = above about -39%; also: % is scaled to controls: 0 for no effect and ±100 for the full control effect
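Steps: HFFs plated, 16 h 37C; compounds added; HCMV-luciferase added to MOI 1 PFU/cell; 72 h 37C; OneGlo reagent, 5 min room temperature; luminescence read, normalized to controls.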
Pf growth 96h – inhibits malaria parasite growth, 96 h; P. falciparum luciferase reporter growth, 96 h; Potency, µM (titrated, usually from 28.7 µM), without a hit: top-dose activity change, negative = inhibition, actives largely listed as inhibitors; hit rate 6.9% among 320,000; also: potency is read from the fitted curve at half-maximal effect; % is scaled to controls: 0 for no effect and ±100 for the full control effect
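Plates of compound plus infected erythrocytes (2% hematocrit, 0.05% parasitemia final) incubate 96 hours, 37 C, 5% CO2. Detection reagent added; reduced luminescence from the parasites' luciferase reporter flags inhibition.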
Pf growth 48h – P. falciparum growth inhibition at 48 hours (one generation) | hit rate 5.9% among 310,000 | P. falciparum luciferase growth in erythrocytes, 48 h | AID 504832 | Potency, µM (doses to about 28.7 µM), for inactives: at the highest dose activity change, negative = inhibition, actives largely listed as inhibitors; also: potency is read from the fitted curve at half-maximal effect; % is scaled to controls: 0 for no effect and ±100 for the full control effect
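Luciferase-expressing P. falciparum in infected erythrocytes (2% hematocrit, 0.1% parasitemia final) in RPMI 1640/0.5% Albumax were exposed to compound for 48 hours at 37 C, 5% CO2; growth read as luminescence.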
HCV inh confirm – confirmation of hepatitis C virus inhibitors; shares compounds with HCV inh; HCVcc-Cre infectious virus cell assay, luciferase, inhibition; Potency, µM (series often up to 41.8 µM), inactives show at the highest dose activity, negative = inhibition, actives largely listed as inhibitors; hit rate 78% among 640; also: potency is read from the fitted curve at half-maximal effect; nearly all actives have a fitted effect of over 80% in size
HCV host tox – host cell cytotoxicity counter-screen for HCV inhibitors; shares compounds with HCV inh; HCV host cell line cytotoxicity counterscreen; Potency, µM (doses to about 41.8 µM), for inactives: top-dose activity change, negative = cytotoxicity, hits mostly inhibitors; hit rate 22% among 640; AID 720576;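 also: potency is read from the fitted curve at half-maximal effect; 44 h compound exposure; % is scaled to controls: 0 for no effect and ±100 for the full control effect; nearly all actives have a fitted effect of over 55% in size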
An asterisk follows results filed as active; ? = inconclusive; nt = no result given. An excerpt weighted towards active compounds, which were near 13% of everything screened. Unless noted, calls follow the shape of the dose curve; as a rule, active = well fitted curve in the direction sought with a large enough effect; inconclusive = small, poorly fitted or top-dose-only effect, or another doubt; inactive = no such curve, though single readings can be large; an effect the other way counts as inactive or inconclusive.

SMILES	HCV inh	HCMV inh	Pf growth 96h	Pf growth 48h	HCV inh confirm	HCV host tox
Cc1nnc(N2CCN(C(=O)Nc3cc(F)ccc3F)CC2)c2nn(-c3ccc(Cl)cc3)c(C)c12	nt	-29.7	nt	nt	nt	nt
O=C(CCl)Nc1ccc(-c2ccccc2)cc1	3.16µM*	80.7	13.1µM*	?	6.28µM*	8.87µM*
O=C(CNC(=O)c1cccnc1)N=Nc1c(O)[nH]c2c(Br)cc(Br)cc12	?	-2.8	22.3%	-1.7%	nt	nt
CC(OC(=O)c1snc(C(=O)NC2CCCCC2)c1N)C(=O)NC(C)(C)C (configuration not stated)	?	?	-22.7%	?	nt	nt
CCCc1cc2c(=O)c(-c3ccc4c(c3)OCCO4)coc2cc1OC(=O)c1ccco1	-0.6%	34.5	74.0%	73.0%	nt	nt
CCOc1ccc(NC(=O)CSc2nc(-c3ccccc3)c3cc(OCC)ccc3n2)cc1	nt	-27.2	nt	nt	nt	nt
COC(=O)[C@@]1(Cc2ccc(F)cc2)[C@H]2c3cc(C(=O)N4CCCC4)n(CCN4CCNC4=O)c3C[C@H]2CN1C(=O)c1ccccc1	nt	-12.6	nt	nt	nt	nt
COC(=O)c1c(NC(=O)c2ccn(C)n2)sc2c1CCC2	2.82µM*	11.3	40.7%	31.4%	0.887µM*	16.5%
Cc1ccc(Cl)cc1N1CCN(C(=O)CCS(=O)(=O)c2cc(Br)cc3c2N(C(=O)C2CC2)CC3)CC1	nt	-35.0	nt	nt	nt	nt
Cc1ccc(/C=N/NC(=O)c2cc(-c3ccccc3)nc3ccccc23)o1	-17.3%	-32.5	-19.8%	-17.3%	nt	nt
CC(NC(=O)c1cc2c(=O)n3ccccc3nc2n(CC2CCCO2)c1=N)c1ccccc1 (configuration not stated)	2.24µM*	-22.4	19.3%	13.1µM*	11.2µM*	27.9%
Cc1ccc2c(c1)[C@H]1[C@H](CO2)[C@H](c2ccccc2)[C@]2(C)C(=O)N(Cc3ccc(F)cc3)CC(=O)N12	?	21.0	nt	nt	?	23.7%
COc1ccc(OCC(O)CN2CCN(CC(O)COc3ccc(OC)cc3)CC2)cc1 (configuration not stated)	?	25.4	?	-114.9%	nt	nt
CCn1nc(/C=C/c2ccccc2)nc2c(=O)n(C)c(=O)nc1-2	2.51µM*	-96.4*	11.7µM*	-3.3%	5.6µM*	7.05µM*
Cc1ccc(CSc2nccc(-c3c(C)nc4ccccn34)n2)cc1	5.62µM*	4.2	?	13.1µM*	25µM*	-44.1%
CCOc1ccc(CCNC(=O)c2cc3sccc3n2C)cc1OCC	6.31µM*	-11.1	?	-10.8%	14.1µM*	?
COc1ccc(OC)c(NC(=O)c2nnn(Cc3ccccc3C)c2N)c1	7.08µM*	0.2	?	11.7µM*	22.3µM*	43.2%
CCN1CCN(C(=O)CN(CC)S(=O)(=O)c2ccc(Cl)cc2)CC1	15.7%	6.8	9.8%	17.5%	nt	nt
C/C(=N/Nc1nc(-c2ccccc2)cc(-c2ccc(F)cc2)n1)c1cccc(N)c1	8.91µM*	-21.2	-7.5%	?	14.1µM*	?
O=C(N/N=C/C=C/c1ccccc1)c1cccc(Br)c1	?	3.1	?	0.0%	nt	nt
COc1cccc(NC(=O)Nc2cc(-c3cn4cccnc4n3)ccc2C)c1	nt	6.5	nt	nt	nt	nt
CC1CCN(S(=O)(=O)c2ccc3c(c2)CCN3C(=O)Nc2ccccc2Br)CC1	nt	-8.3	nt	nt	nt	nt
CN1CCN(C(=O)c2cnn3c(C(F)(F)F)cc(-c4cccs4)nc23)CC1	19.8%	1.8	?	-13.5%	nt	nt
CCOc1ccc(CCNS(=O)(=O)c2cnc[nH]2)cc1OCC	6.31µM*	-18.9	?	-23.6%	?	-8.7%
O=C(Nc1cccc(NC(=O)c2ccc(-c3ccc(Br)cc3)o2)c1)c1ccco1	6.31µM*	?	?	9.28µM*	7.05µM*	17.0%
SMILES	HCV inh	HCMV inh	Pf growth 96h	Pf growth 48h	HCV inh confirm	HCV host tox
Cc1ccc(C2=NCCn3c2c2ccc([N+](=O)[O-])cc2[n+]3[O-])cc1	?	17.4	?	?	22.3µM*	30.3%
CCN(CC)CCCNC(=O)c1cc(-c2ccc(Cl)cc2)on1	8.91µM*	15.1	1.5%	?	22.3µM*	6.3%
CCOc1ccccc1OCC(=O)OCC(=O)c1c(N)n(CC(C)C)c(=O)n(C)c1=O	?	-3.7	-1.5%	-18.5%	?	-90.5%
Cn1c(=O)c2c(nc(Br)n2Cc2ccccc2Cl)n(C)c1=O	?	-28.6	?	-0.3%	nt	nt
CCN(CC)S(=O)(=O)c1ccc(Oc2ccc(S(=O)(=O)N(CC)CC)cc2)cc1	2.82µM*	19.5	11.9%	?	2.5µM*	2.8µM*
COC(=O)c1sc(NC(=O)/C=C/c2ccccc2Cl)nc1C	5.62µM*	4.5	?	32.3%	?	1.2%
C/C(=N\Nc1ccc2nncn2n1)c1ccccn1	2µM*	-96.1*	?	?	5.6µM*	?
CCCCN(CC)CCNC(=O)c1cc2c(-c3ccc(Cl)cc3)nn(C)c2s1	2.82µM*	-100.0*	-0.7%	0.329µM*	7.05µM*	13.9%
O=C(Nc1ccccc1C(F)(F)F)c1ccc(F)c(S(=O)(=O)N2CCOCC2)c1	11.6%	-8.5	nt	-20.8%	nt	nt
CCOC(=O)c1cc(-c2ccc(OC)cc2)n(CCC(=O)NC2CCC(C)CC2)c1C (configuration not stated)	nt	71.3	nt	nt	nt	nt
CCCN1C(=O)c2[nH]nc(-c3ccccc3)c2C1c1ccc(F)cc1 (configuration not stated)	nt	38.1	nt	nt	nt	nt
CCCc1nc(SCC(=O)NNC(=O)c2ccc(OC)cc2)c2ccccc2n1	-14.8%	?	1.9%	?	nt	nt
Cc1cccc(Nc2nc(-c3c(C)nc4ccccn34)cs2)c1	2.51µM*	-94.5*	?	?	14.1µM*	25µM*
CCOC(=O)c1c(NC(=O)C2C3C=CC(C3)C2C(=O)O)sc2c1CCC(C)C2 (configuration not stated)	-0.8%	27.6	?	-1.2%	nt	nt
CCOc1ccc(CCNC(=O)c2c3c(nc4ccccc24)C(=O)N(C2CCCCC2)C3)cc1	nt	7.7	nt	nt	nt	nt
COC(=O)c1cn(-c2ccccc2)nc1-c1ccc(OC)c(OC)c1	7.94µM*	-7.0	13.3%	39.1%	14.1µM*	50.0%
CN1CCc2nc(SCC(=O)Nc3cccc(F)c3)c(C#N)c(-c3cccs3)c2C1	?	-0.9	10.4µM*	13.1µM*	?	34.9%
Cc1ccc(CSc2ncn(-c3ccccc3)n2)cc1	11.5%	19.6	?	nt	nt	nt
CCOc1ccc(C(=O)Nc2ccc(OCc3cc(=O)n4cccc(C)c4n3)cc2)cc1	nt	-7.0	nt	nt	nt	nt
CCn1c(Cl)c(C=O)s/c1=N\S(=O)(=O)c1ccccc1	3.16µM*	?	?	?	19.9µM*	11.2µM*
CCN(CC)S(=O)(=O)c1ccc(C(=O)NCc2ccc3c(c2)OCO3)cc1	0.4%	-15.5	?	-8.3%	nt	nt
N=c1c(C(=O)NCc2ccco2)cc2c(=O)n3ccccc3nc2n1Cc1ccccc1	3.16µM*	21.5	nt	?	3.53µM*	?
